# Data: the supplement of paper PMC8728848
# The entries come from a sample that favours the strongest signals as a whole.
# Assays:
# Assay in all cases: glycan array binding signal (z-score within array); higher = stronger binding
# Conditions in all cases: glycan notation: IUPAC condensed, linker removed
# Fuc(a1-2)Gal = target: Fuc(a1-2)Gal
# Outline: (§1)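 The Consortium for Functional Glycomics database supplied 3228 glycan arrays, of which those lacking an available protein sequence were dropped. The binding signal, a within-array Z-score, was averaged across arrays of the same protein sequence and across linkers. Negative scores can be read as non-binding.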
# [1] = target: Fuc(a1-2)Gal(b1-4)GlcNAc(b1-6)GalNAc
# Outline: as §1
# [2] = target: Fuc(a1-2)Gal3S(b1-4)GlcNAc
# Outline: as §1
# [3] = target: Fuc(a1-2)Gal6S(b1-3)GlcNAc
# Outline: as §1
# [4] = target: Fuc(a1-2)[Gal(a1-3)]Gal(b1-3)GlcNAc(b1-3)GalNAc
# Outline: as §1
# [5] = target: Fuc(a1-2)[Gal(a1-3)]Gal(b1-3)GlcNAc(b1-6)GalNAc
# Outline: as §1
# [6] = target: Fuc(a1-2)[Gal(a1-3)]Gal(b1-4)[Fuc(a1-3)]Glc
# Outline: as §1
# [7] = target: Fuc(a1-2)[Gal(a1-4)]Gal(b1-4)GlcNAc
# Outline: as §1
# [8] = target: Fuc(a1-2)[GalNAc(a1-3)]Gal(b1-3)GalNAc(a1-3)[Fuc(a1-2)]Gal(b1-4)GlcNAc
# Outline: as §1
# [9] = target: Fuc(a1-2)[GalNAc(a1-3)]Gal(b1-3)GlcNAc(b1-2)Man(a1-3)[Fuc(a1-2)[GalNAc(a1-3)]Gal(b1-3)GlcNAc(b1-2)Man(a1-6)]Man(b1-4)GlcNAc(b1-4)GlcNAc
# Outline: as §1
# [10] = target: Fuc(a1-2)[GalNAc(a1-3)]Gal(b1-4)GlcNAc(b1-2)Man
# Outline: as §1
# [11] = target: Fuc(a1-2)[GalNAc(a1-3)]Gal(b1-4)GlcNAc(b1-3)Gal(b1-4)GlcNAc(b1-3)Gal(b1-4)GlcNAc
# Outline: as §1
# [12] = target: Fuc(a1-2)[GalNAc(a1-4)]Gal(b1-4)GlcNAc
# Outline: as §1
# [13] = target: Fuc(a1-3)[Gal(b1-4)]GlcNAc(b1-2)Man(a1-3)[Fuc(a1-3)[Gal(b1-4)]GlcNAc(b1-2)Man(a1-6)]Man(b1-4)GlcNAc(b1-4)[Fuc(a1-6)]GlcNAc
# Outline: as §1
# [14] = target: Fuc(a1-3)[Gal(b1-4)]GlcNAc(b1-3)GalNAc
# Outline: as §1
# [15] = target: Gal(a1-3)Gal(b1-3)GlcNAc(b1-6)GalNAc
# Outline: as §1
# [16] = target: Gal(a1-3)Gal(b1-3)[Fuc(a1-4)]GlcNAc(b1-2)Man(a1-3)[Gal(a1-3)Gal(b1-3)[Fuc(a1-4)]GlcNAc(b1-2)Man(a1-6)]Man(b1-4)GlcNAc(b1-4)GlcNAc
# Outline: as §1
# Gal(a1-3)Gal(b1-4)Glc = target: Gal(a1-3)Gal(b1-4)Glc
# Outline: as §1
# [17] = target: Gal(a1-3)Gal(b1-4)GlcNAc(b1-3)GalNAc
# Outline: as §1
# [18] = target: Gal(b1-3)GlcNAc(b1-3)Gal(b1-4)GlcNAc(b1-2)[Gal(b1-3)GlcNAc(b1-3)Gal(b1-4)GlcNAc(b1-6)]Man(a1-6)[Gal(b1-3)GlcNAc(b1-3)Gal(b1-4)GlcNAc(b1-2)Man(a1-3)]Man(b1-4)GlcNAc(b1-4)[Fuc(a1-6)]GlcNAc
# Outline: as §1
# [19] = target: Gal(b1-4)GlcNAc(b1-2)Man(a1-3)[Gal(b1-4)GlcNAc(b1-2)Man(a1-6)]Man(b1-4)GlcNAc(b1-4)GlcNAc
# Outline: as §1
# [20] = target: Gal(b1-4)GlcNAc(b1-2)[Gal(b1-4)GlcNAc(b1-4)]Man(a1-3)[Gal(b1-4)GlcNAc(b1-2)[Gal(b1-4)GlcNAc(b1-6)]Man(a1-6)]Man(b1-4)GlcNAc(b1-4)GlcNAc
# Outline: as §1
# [21] = target: Gal(b1-4)GlcNAc(b1-2)[Gal(b1-4)GlcNAc(b1-6)]Man(a1-6)[Gal(b1-4)GlcNAc(b1-2)Man(a1-3)]Man(b1-4)GlcNAc(b1-4)[Fuc(a1-6)]GlcNAc
# Outline: as §1
# [22] = target: Gal(b1-4)GlcNAc(b1-3)Gal(b1-4)GlcNAc(b1-2)[Gal(b1-4)GlcNAc(b1-3)Gal(b1-4)GlcNAc(b1-6)]Man(a1-6)[Gal(b1-4)GlcNAc(b1-3)Gal(b1-4)GlcNAc(b1-2)Man(a1-3)]Man(b1-4)GlcNAc(b1-4)GlcNAc
# Outline: as §1
# [23] = target: Gal3S(b1-3)[Fuc(a1-4)]GlcNAc
# Outline: as §1
# GalNAc(a1-3)GalNAc = target: GalNAc(a1-3)GalNAc
# Outline: as §1
# [24] = target: GalNAc(a1-3)GalNAc(b1-3)Gal(a1-4)Gal(b1-4)GlcNAc
# Outline: as §1
# [25] = target: GalNAc(b1-3)Gal(a1-6)Gal(b1-4)Glc
# Outline: as §1
# [26] = target: GalNAc(b1-4)GlcNAc(b1-2)Man
# Outline: as §1
# [27] = target: GalNAc3S(b1-4)[Fuc(a1-3)]GlcNAc
# Outline: as §1
# GalNAc4S6S(b1-4)GlcNAc = target: GalNAc4S6S(b1-4)GlcNAc
# Outline: as §1
# [28] = target: GlcNAc(a1-4)Gal(b1-4)GlcNAc(b1-3)Gal(b1-4)Glc
# Outline: as §1
# [29] = target: GlcNAc(a1-4)Gal(b1-4)GlcNAc(b1-3)Gal(b1-4)[Fuc(a1-3)]GlcNAc(b1-3)Gal(b1-4)[Fuc(a1-3)]GlcNAc
# Outline: as §1
# [30] = target: GlcNAc(a1-6)Gal(b1-4)GlcNAc
# Outline: as §1
# GlcNAc(b1-3)Fuc = target: GlcNAc(b1-3)Fuc
# Outline: as §1
# [31] = target: Kdn(a2-3)Gal(b1-4)[Fuc(a1-3)]GlcNAc
# Outline: as §1
# [32] = target: Man(a1-2)Man(a1-6)[Man(a1-3)]Man(a1-6)[Man(a1-2)Man(a1-2)Man(a1-3)]Man
# Outline: as §1
# Neu5Ac(a2-3)Gal = target: Neu5Ac(a2-3)Gal
# Outline: as §1
# [33] = target: Neu5Ac(a2-3)Gal(b1-4)GlcNAc
# Outline: as §1
# [34] = target: Neu5Ac(a2-3)Gal(b1-4)GlcNAc(b1-3)Gal(b1-4)GlcNAc(b1-3)[Neu5Ac(a2-3)Gal(b1-4)GlcNAc(b1-3)Gal(b1-4)GlcNAc(b1-6)]GalNAc
# Outline: as §1
# [35] = target: Neu5Ac(a2-3)Gal(b1-4)GlcNAc(b1-3)[Neu5Ac(a2-3)Gal(b1-4)GlcNAc(b1-6)]GalNAc
# Outline: as §1
# [36] = target: Neu5Ac(a2-3)Gal(b1-4)GlcNAc6S
# Outline: as §1
# [37] = target: Neu5Ac(a2-3)Gal6S(b1-4)GlcNAc
# Outline: as §1
# [38] = target: Neu5Ac(a2-3)[GalNAc(b1-4)]Gal(b1-4)Glc
# Outline: as §1
# [39] = target: Neu5Ac(a2-3)[GalNAc(b1-4)]Gal(b1-4)GlcNAc(b1-3)GalNAc
# Outline: as §1
# [40] = target: Neu5Ac(a2-6)Gal(b1-4)GlcNAc(b1-2)Man(a1-3)[Neu5Ac(a2-3)Gal(b1-4)GlcNAc(b1-2)Man(a1-6)]Man(b1-4)GlcNAc(b1-4)GlcNAc
# Outline: as §1
# [41] = target: Neu5Ac(a2-6)Gal(b1-4)GlcNAc(b1-2)Man(a1-6)[GlcNAc(b1-2)Man(a1-3)]Man(b1-4)GlcNAc(b1-4)GlcNAc
# Outline: as §1
# [42] = target: Neu5Ac(a2-8)Neu5Ac(a2-3)[Gal(b1-3)GalNAc(b1-4)]Gal(b1-4)Glc
# Outline: as §1
# [43] = target: Neu5Ac(a2-8)Neu5Ac(a2-8)Neu5Ac(a2-8)Neu5Ac(a2-3)[GalNAc(b1-4)]Gal(b1-4)Glc
# Outline: as §1
# [44] = target: Neu5Gc(a2-6)Gal(b1-4)GlcNAc
# Outline: as §1
# Neu5Gc(a2-6)GalNAc = target: Neu5Gc(a2-6)GalNAc
# Outline: as §1
binder,measurement,setting,value
Cohesin-hDC-ASGPR (Homo sapiens) (protein) LDDLDAVRIKVDTVNAKPGDTVRIPVRFSGIPSKGIANCDFVYSYDPNVLEIIEIEPGDIIVDPNPDKSFDTAVYPDRKIIVFLFAEDSGTGAYAITKDGVFATIVAKVKEGAPNGLSVIKFVEVGGFANNDLVEQKTQFFDGGANVGDTTEPATPTTPVTTPTTTDDLDAASQNSKFQRDLVTLRTDFSNFTSNTVAEIQALTSQGSSLEETIASLKAEVEGFKQERQAGVSELQEHTTQKAHLGHCPHCPSVCVPVHSEMLLRVQQLVQDLKKLTCQVATLNNNASTEGTCCPVNWVEHQDSCYWFSHSGMSWAEAEKYCQLKNAHLVVINSREEQNFVQKYLGSAYTWMGLSDPEGAWKWVDGTDYATGFQNWKPGQPDDWQGHGLGGGEDCAHFHPDGRWNDDVCQRPYHWVCEAGLGQTSQESHHHHHH,glycan array binding signal (z-score),Fuc(a1-2)Gal,-0.306
same,glycan array binding signal (z-score),[1],2.81
same,glycan array binding signal (z-score),[2],-0.377
same,glycan array binding signal (z-score),[3],-0.246
same,glycan array binding signal (z-score),[4],-0.407
same,glycan array binding signal (z-score),[5],2.85
same,glycan array binding signal (z-score),[6],-0.481
same,glycan array binding signal (z-score),[7],-0.495
same,glycan array binding signal (z-score),[8],3.55
same,glycan array binding signal (z-score),[9],2.83
same,glycan array binding signal (z-score),[10],2.03
same,glycan array binding signal (z-score),[11],1.93
same,glycan array binding signal (z-score),[12],3.15
same,glycan array binding signal (z-score),[13],-0.501
same,glycan array binding signal (z-score),[14],-0.391
same,glycan array binding signal (z-score),[15],2.9
same,glycan array binding signal (z-score),[16],-0.322
same,glycan array binding signal (z-score),Gal(a1-3)Gal(b1-4)Glc,-0.483
same,glycan array binding signal (z-score),[17],-0.475
same,glycan array binding signal (z-score),[18],0.077
same,glycan array binding signal (z-score),[19],-0.447
same,glycan array binding signal (z-score),[20],-0.517
same,glycan array binding signal (z-score),[21],-0.504
same,glycan array binding signal (z-score),[22],1.87
same,glycan array binding signal (z-score),[23],-0.306
same,glycan array binding signal (z-score),GalNAc(a1-3)GalNAc,2.37
same,glycan array binding signal (z-score),[24],1.97
same,glycan array binding signal (z-score),[25],2.84
same,glycan array binding signal (z-score),[26],2.86
same,glycan array binding signal (z-score),[27],-0.502
same,glycan array binding signal (z-score),GalNAc4S6S(b1-4)GlcNAc,-0.516
same,glycan array binding signal (z-score),[28],-0.508
same,glycan array binding signal (z-score),[29],-0.444
same,glycan array binding signal (z-score),[30],-0.439
same,glycan array binding signal (z-score),GlcNAc(b1-3)Fuc,-0.443
same,glycan array binding signal (z-score),[31],-0.485
same,glycan array binding signal (z-score),[32],-0.48
same,glycan array binding signal (z-score),Neu5Ac(a2-3)Gal,-0.335
same,glycan array binding signal (z-score),[33],-0.453
same,glycan array binding signal (z-score),[34],-0.339
same,glycan array binding signal (z-score),[35],-0.495
same,glycan array binding signal (z-score),[36],-0.518
same,glycan array binding signal (z-score),[37],-0.517
same,glycan array binding signal (z-score),[38],2.91
same,glycan array binding signal (z-score),[39],1.83
same,glycan array binding signal (z-score),[40],-0.471
same,glycan array binding signal (z-score),[41],-0.387
same,glycan array binding signal (z-score),[42],3.87
same,glycan array binding signal (z-score),[43],2.95
same,glycan array binding signal (z-score),[44],-0.392
same,glycan array binding signal (z-score),Neu5Gc(a2-6)GalNAc,2.81
